Assay outcomes deposited in PubChem BioAssay by National Center for Advancing Translational Sciences (NCATS).
Compounds with a hit are over-represented: about 19% of the library has one in this group of screens.
ELG1 DNA repair: blocks ELG1-dependent DNA repair in HEK293T cells | Potency, µM (titrated, usually from 46.1 µM), inactives show at the top dose activity change, negative = inhibition, actives largely listed as inhibitors | HEK293T ELG1-luciferase reporter, luminescence, 16 h; DNA damage induced by 5-fluorouridine | actives 2.3% (n = 330,000); further: potency means the concentration at half of the fitted maximal effect; nearly all actives have a fitted effect of over 55% in size
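5-Fluorouridine DNA damage + compound/DMSO, 2,000 cells/well, 16 h, 37 °C/5% CO2. ONE-Glo, 30 min RT, luminescence. Readout = decrease in reporter signal.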
HT1080-NT tox: kills 2HG-producing HT-1080-NT fibrosarcoma cells. Potency, µM (series often up to 46.1 µM), without a hit: at the top dose activity, negative = less viability, usual class: cytotoxic. HT-1080-NT fibrosarcoma viability, CellTiter-Glo ATP luminescence, 48 h. actives 1.6% (n = 360,000);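 further: NT is the 2HG producing partner of a matched IDH1 knockdown line; potency means the concentration at half of the fitted maximal effect; 0% = DMSO-treated cells and -100% = media-only wells without cells; nearly all actives have a fitted effect of over 55% in size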
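Compounds were tested in concentration-response format on HT-1080-NT cells for 48 hours at 37 degrees C. Cell viability came from CellTiter-Glo luminescence; curves were classified by r2, response magnitude and activity.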
TDP1 cell CPT: DT40-hTDP1 cell growth loss with CPT. chicken DT40 Tdp1-/-;hTDP1 cells + 20 nM CPT, ATP luminescence, 48 h. Potency, µM (highest dose often 46.2 µM), for the others: at the highest dose activity change, negative = growth inhibition, hits mostly inhibitors. actives 12% (n = 420,000). AID 686979; further: potency means the concentration at half of the fitted maximal effect; nearly all actives have a fitted effect of over 55% in size
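Cell growth measured by CellTiter-Glo luminescence after a minimum 48 h, 37 C compound exposure with 20 nM CPT in Tdp1-knockout DT40 cells stably expressing hTDP1, seeded 400/well; qHTS titration format.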
HT1080 IDH1KD tx: HT-1080 IDH1 knockdown cell toxicity (counter line) | HT-1080 IDH1 knockdown viability, ATP luminescence, 48 h | Potency, µM (doses to about 46.1 µM), without a hit: top-dose activity, negative = toxicity, hits mostly cytotoxic | actives 2% (n = 360,000);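 further: potency means the concentration at half of the fitted maximal effect; 0% = DMSO wells and -100% = cell-free medium wells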
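Cytotoxicity counter-line: IDH1KD HT-1080, 48 h, CellTiter-Glo. Curves classed by r2, magnitude and activity.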
DT40 TDP1 no CPT: qHTS for Inhibitors of human tyrosyl-DNA phosphodiesterase 1 (TDP1): qHTS in cells in absence of CPT. Potency, µM (top dose mostly 46.2 µM), for inactives: at the highest dose activity change, negative = growth inhibition, hits mostly inhibitors. AID 686978, 2013. actives 15% (n = 420,000). DT40 Tdp1-/- hTDP1 cells, no CPT, ATP luminescence, 48 h; further: potency means the concentration at half of the fitted maximal effect; nearly all actives have a fitted effect of over 55% in size
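Luminescent ATP content (CellTiter-Glo) served as the growth readout. Knockout chicken DT40 cells expressing human TDP1 were exposed to compounds without camptothecin for a minimum 48 hr at 37 °C.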
IL1B secr inh: inhibitors of inflammasome signaling (IL-1 beta secretion). THP-1 LPS/ATP IL-1B secretion, AlphaLISA, 16 h; hits give low values. activity change, % at 57.5 µM. actives 4.7% (n = 360,000); in the data active means activity change below about -50%; inconclusive means mostly about -30% to -49%
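THP-1 cells pretreated 1 hr with compounds (up to 57.5 uM final), then stimulated with LPS (250 ng/mL final) plus ATP (1.25 mM final); secreted IL-1B measured by AlphaLISA after 16 hr, decreased signal indicating inhibition.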
An asterisk follows results filed as active; ? = inconclusive; . = no result given. Unless noted, the call rests on the fitted dose curve; in most records, active means well fitted curve in the direction sought with a large enough effect; inconclusive means small, poorly fitted or top-dose-only effect, or another doubt; inactive means no such curve, though single readings can be large; an effect the other way counts as inactive or inconclusive. Unless noted, on the % scale 0 is the no-effect control and ±100 the full control effect.

SMILES	ELG1 DNA repair	HT1080-NT tox	TDP1 cell CPT	HT1080 IDH1KD tx	DT40 TDP1 no CPT	IL1B secr inh
CCN(CC)S(=O)(=O)c1ccc(C)c(NC(=O)CNc2cccc(S(=O)(=O)N3CCOCC3)c2)c1	?	5.0%	-3.7%	3.8%	?	?
CN(C)c1ncc(/C=C2/C(=O)NC(=S)N(C3CCCCC3)C2=O)cn1	-1.2%	.	.	.	.	.
COc1ccc(S(=O)(=O)N2CCOCC2)cc1C(=O)NCc1c(C)nn(Cc2ccccc2)c1C	.	0.1%	?	6.0%	0.4%	-6.3
O=C(Cn1nnc(-c2ccc([N+](=O)[O-])cc2)n1)NNC(=O)c1ccccc1	8.3%	-23.2%	-6.2%	-21.0%	-11.9%	6.2
Cc1ccc(C2CC(c3ccccc3)=NN2C(=S)Nc2ccccc2)o1 (stereo not drawn)	?	?	3.26µM*	?	5.8µM*	-8.7
COCCCn1c(C(=O)NC2CCCCC2C)cc2c(=O)n3cccc(C)c3nc21 (stereo not drawn)	13µM*	-0.5%	16.4µM*	0.0%	20.6µM*	24.6
O=C(CCCOc1ccccc1)Nc1cccnc1	1.6%	16.4%	-2.2%	9.0%	-14.1%	5.0
O=C(Cn1sc2ccccc2c1=O)NC12CC3CC(CC(C3)C1)C2	?	-9.3%	1.46µM*	?	1.84µM*	-99.2*
CCc1nc2ccccc2c(=O)n1/N=C/c1ccc(Cl)cc1	.	-11.2%	-29.6%	-1.8%	16.4µM*	7.4
Cc1nn(C)cc1S(=O)(=O)Nc1ccccc1Br	8.7%	-9.8%	-2.1%	-7.0%	-17.8%	-1.2
COc1cccc(CN(C)C(=O)COc2cccc3c2OC(C)(C)C3)c1OC	.	-2.4%	?	-3.4%	?	-17.1
Cc1ccc(CCNC(=O)c2ccc3c(=O)n(-c4ccccc4)c(=O)[nH]c3c2)cc1	.	.	-0.5%	.	-13.8%	.
COc1ccc(NC(=O)N2CC3(CCN(C(=O)c4ccc(OC)cc4)CC3)C2)cc1	.	.	1.6%	.	-9.5%	.
Cc1ccn2c(NC(=O)c3cccc(Cl)c3)c(-c3ccccc3)nc2c1	.	.	?	.	23.1µM*	.
CC1CC(C)CN(C(=O)CSc2nnc(-c3ccco3)o2)C1 (stereo not drawn)	1.3%	-1.2%	-3.5%	0.1%	-11.1%	?
O=S(=O)(NCc1ccccc1)c1ccc(NC(=S)NCc2ccco2)cc1	?	-6.7%	?	-9.9%	11.6µM*	22.9
CCN(CC)C(=O)[C@H]1C[C@H](CC(=O)NCc2ccco2)C(=O)N2CCc3c([nH]c4cc(-c5ccco5)ccc34)[C@]12C	18.3µM*	-19.4%	?	-4.3%	?	-3.3
COc1ccccc1N=Nc1ccc(O)c2ncccc12	?	?	2.91µM*	?	2.91µM*	20.1
O=C(CS(=O)(=O)c1ccc(F)cc1)Nc1nnc(-c2ccccc2Cl)o1	?	-13.9%	-10.6%	-13.5%	-4.3%	8.6
CSc1ccc(C2C(C#N)=C(N)Oc3cc4c(cc32)OCO4)cc1 (stereo not drawn)	.	17.8µM*	20.6µM*	?	?	-18.2
C=C1C[C@H]2[C@@H]3CCc4cc(OC)ccc4[C@H]3CC[C@]12C	?	2.5%	-15.5%	-1.3%	4.6%	31.7
Cc1ccc(-c2cnc(C3CC3)o2)cc1S(=O)(=O)Nc1cccc(C#N)c1	.	.	5.8µM*	.	5.8µM*	.
CC(NC(=O)c1ccccc1)C(=O)NNC(=O)c1ccccc1Cl (stereo not drawn)	12.8%	1.1%	-1.7%	10.9%	3.8%	8.4
